Laboratory results reported in PubChem BioAssay (NCI).
The panel holds about 83,000 compounds, 20% with a hit somewhere; the sample as a whole holds those more often.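 Testing used 96-well plates and a 48-hour single-concentration exposure. Example: -40 means 40% of the starting cells died.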 Values without a mark were called inactive. Calls of active or inactive are those of the source. How the source made its calls: active means growth percent below 10; inactive means the rest.

What follows are compounds tested on KM12 colon (assay: NCI-60 one-dose screen, 48 h (100 = growth as untreated, 0 = no growth, -100 = all killed)). Conditions: 10 µM unless noted.

| SMILES | growth |
| --- | --- |
| Cc1csc(-c2nnc(Nc3ccc(Oc4ncccc4-c4ccnc(N)n4)cc3)c3ccccc23)c1 | 19.2% |
| CC(C)CC(=O)Nc1n[nH]c2c1CN(C(=O)C1CCN(C)CC1)C2(C)C | 9.26% (active) |
| Cc1ccccc1N1C(c2ccccc2)=NNC12C=CC(=O)C=C2Cl (centres undefined) | 110% |
| C=CCn1c(=O)c2cnc(Nc3ccc(N4CCN(C)CC4)cc3)nc2n1-c1cccc(C(C)(C)O)n1 | 0.327% (active) |
